Measured values from PubChem BioAssay AID1159580 (chemical genetic matrix, 2015).
Where “and” joins values, the source holds several entries; their conditions need not be identical. Equal values may be shown once. Hit rate of the full screen: of about 5,500 compounds, about 2,000 (36%) were called active. About 18% were inconclusive and are not listed. Rule as the data show it: active = normalized growth mostly below about 0.91 (no sharp cut-off); inconclusive = no clear call, values can overlap the other calls; inactive = mostly above about 0.92. This is one part of the list.

Test: chemical genetic growth profiling, strain panel (AID 1159580);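 also: tested at 20 µM; growth read once vehicle control cultures reached saturation at 30 °C; 1 = growth at the plate median or of vehicle wells; lower values mean less growth of the strain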
Details: S. cerevisiae deletion strains, growth OD

Measured: normalized growth

CC(C)=CCC[C@](C)(O)C1CC=C(C)CC1 (stereo partly specified)
inactive: locus YAL021C, strain ccr4, hits give low values 0.958 | locus YAL026C, strain drs2, hits give low values 0.987 | locus YAL030W, strain snc1, hits give low values 0.994 | locus YBL061C, strain skt5, hits give low values 0.98 | locus YBR009C, strain hhf1, hits give low values 0.996 | locus YBR021W, strain FUR4, hits give low values 0.966 | locus YBR023C, strain chs3, hits give low values 0.981 | locus YBR171W, strain sec66, hits give low values 0.967 | locus YBR229C, strain ROT2, hits give low values 1.02 | locus YBR231C, strain swc5, hits give low values 1 | locus YBR279W, strain paf1, hits give low values 0.99 | locus YCL011C, strain gbp2, hits give low values 0.979 | locus YCL016C, strain dcc1, hits give low values 0.992 | locus YCL029C, strain bik1, hits give low values 1 | locus YCL061C, strain MRC1, hits give low values 0.982 | locus YCL069W, strain vba3, hits give low values 0.987 | locus YCR088W, strain abp1, hits give low values 0.986 | locus YDL005C, strain med2, hits give low values 0.971 | locus YDL035C, strain GPR1, hits give low values 0.984 | locus YDL040C, strain nat1, hits give low values 1 | locus YDL074C, strain BRE1, hits give low values 0.995 | locus YDL101C, strain DUN1, hits give low values 1.02 | locus YDL134C, strain PPH21, hits give low values 1.02 | locus YDL185W, strain tfp1, hits give low values 0.987 | locus YDL192W, strain arf1, hits give low values 0.969 | locus YDR001C, strain nth1, hits give low values 0.994 | locus YDR069C, strain doa4, hits give low values 0.995 | locus YDR101C, strain arx1, hits give low values 0.976 | locus YDR137W, strain rgp1, hits give low values 0.972 | locus YDR159W, strain sac3, hits give low values 1 | locus YDR162C, strain NBP2, hits give low values 1.04 | locus YDR195W, strain ref2 1 | locus YDR297W, strain sur2, hits give low values 1.01 | locus YDR318W, strain mcm21, hits give low values 1 | locus YDR334W, strain swr1, hits give low values 0.985 | locus YDR335W, strain msn5, hits give low values 0.984 | locus YDR388W, hits give low values 1 | locus YDR392W, strain spt3, hits give low values 0.906 | locus YDR502C, strain sam2, hits give low values 0.973 | locus YEL003W, strain gim4, hits give low values 0.983 | locus YEL037C, strain rad23, hits give low values 0.978 | locus YEL061C, strain CIN8 (second series), hits give low values 0.983 | locus YEL061C, strain CIN8, hits give low values 1.02 | locus YER015W, strain faa2, hits give low values 0.987 | locus YER016W, strain bim1, hits give low values 0.987 | locus YER110C, hits give low values 0.982 | locus YER111C, strain swi4, hits give low values 0.969 | locus YER155C, strain BEM2 (second series), hits give low values 0.985 | locus YER155C, strain BEM2, hits give low values 1.02 | locus YER167W, strain BCK2, hits give low values 1.01 | locus YFR010W, strain ubp6, hits give low values 0.976 | locus YGL078C, strain dbp3, hits give low values 0.97 | locus YGL086W, strain mad1, hits give low values 0.976 | locus YGL167C, strain pmr1, hits give low values 0.982 | locus YGL173C, strain kem1, hits give low values 0.981 | locus YGL227W, strain vid30, hits give low values 0.981 | locus YGL240W, strain doc1, hits give low values 0.994 | locus YGL248W, strain PDE1, hits give low values 1.02 | locus YGL253W, strain hxk2, hits give low values 0.959 | locus YGR135W, strain pre9, hits give low values 1.01 | locus YGR252W, strain gcn5, hits give low values 0.962 | locus YHR013C, strain ard1, hits give low values 0.997 | locus YHR027C, strain rpn1, hits give low values 0.999 | locus YHR030C, strain SLT2, hits give low values 1.02 and 1 | locus YHR079C, strain IRE1 (second series), hits give low values 0.98 | locus YHR079C, strain IRE1, hits give low values 0.988 | locus YHR094C, strain hxt1, hits give low values 0.985 | locus YHR129C, strain ARP1, hits give low values 1.02 | locus YHR142W, strain chs7, hits give low values 0.953 | locus YHR200W, strain rpn10, hits give low values 1 | locus YIL066C, strain RNR3, hits give low values 1.02 | locus YIL073C, strain SPO22, hits give low values 1.02 | locus YIL125W, strain kgd1, hits give low values 0.997 | locus YIR030C, strain dcg1, hits give low values 0.991 | locus YJL092W, strain hpr5, hits give low values 0.958 | locus YJL095W, strain BCK1 (second series), hits give low values 0.976 | locus YJL095W, strain BCK1, hits give low values 1.04 and 0.993 | locus YJL115W, strain asf1, hits give low values 0.988 | locus YJL129C, strain trk1, hits give low values 0.973 | locus YJL134W, strain LCB3, hits give low values 1.01 | locus YJL154C, strain vps35, hits give low values 0.995 | locus YJL164C, strain tpk1, hits give low values 1 | locus YJL166W, strain qcr8, hits give low values 0.989 | locus YJL168C, strain set2, hits give low values 0.987 | locus YJL187C, strain SWE1 (second series), hits give low values 1.03 | locus YJL187C, strain SWE1, hits give low values 0.987
